Experiment [1] in a line: NCI Yeast Anticancer Drug Screen. Data for the rad50 strain (AID 155).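 Note: 0% = growth of vehicle-only cultures of the same strain.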 The settings on record: S. cerevisiae rad50 strain growth inhibition, hits give high values. Summed up: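 A DNA repair-deficient yeast mutant serves as the test organism; compound-induced growth inhibition is calculated against vehicle-treated cells.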
Experiment [2] can be described thus: NCI Yeast Anticancer Drug Screen. Data for the mec2-1 strain (AID 157). The conditions noted are these: S. cerevisiae mec2-1 strain, hits give high values. Summed up: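 Readout is yeast growth inhibition, normalised to vehicle-treated controls, in the mec2-1 strain exposed to compound.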
The nature of experiment [3]: NCI Yeast Anticancer Drug Screen. Data for the sgs1 mgt1 strain (AID 161).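 Note: 0% = growth of cultures given vehicle only.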 The conditions noted are these: S. cerevisiae sgs1 mgt1 strain, hits give high values. The method, boiled down: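 This yeast growth screen uses a strain with defined DNA-repair lesions; compound-treated growth is compared with vehicle-treated growth.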
Experiment [4] is described as follows: NCI Yeast Anticancer Drug Screen. Data for the cln2 rad14 strain (AID 165).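 Note: 0% = growth equal to vehicle treated cultures.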 The conditions noted are these: S. cerevisiae cln2 rad14 strain, hits give high values. Summed up: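 Relative to vehicle controls, growth inhibition of compound-treated cln2 rad14 yeast was recorded.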
Experiment [5] in a line: NCI Yeast Anticancer Drug Screen. Data for the bub3 strain (AID 167). The settings on record: S. cerevisiae bub3 mutant strain, hits give high values. Summed up:
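Inhibition values come from growth of compound-treated mutant yeast normalised to vehicle-treated controls.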

A short description of experiment [6]: NCI Yeast Anticancer Drug Screen. Data for the mlh1 rad18 strain (AID 175). The conditions noted are these: S. cerevisiae mlh1 rad18 strain growth inhibition, hits give high values. Summed up: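 Test agents were incubated with a yeast strain of defined genotype (DNA damage repair defect). Inhibition of growth was derived by comparison with vehicle-exposed cultures.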

Where [7] appears, read: at 5.0 µM (retest, dose inferred, filed as 0.5).
[8] abbreviates: at 50.0 µM (retest, dose inferred, filed as 5.0).

About 79,000 compounds went through this panel and 15% of them were active in at least one assay; those are over-represented in the sample as a whole. Values without a mark were called inactive. Active and inactive are the calls of the source. Cut-off read from the data, not from the text of the source: active = growth inhibition above about 70%; inactive = the rest.

With `COc1ccc(N=Nc2ccc3oc(=O)c(C(=O)Nc4ccccc4C)cc3c2)cc1`, the growth inhibition was 3% in experiment [1] (setting [7]); 98% (active) in experiment [1] (setting [8]); 96.8% (active) in experiment [1] (at 50.0 µM); -18% in experiment [2] (setting [7]); 97% (active) in experiment [2] (setting [8]); 97% (active) in experiment [2] (at 50.0 µM). Besides, the growth inhibition was -8% in experiment [3] (setting [7]); 96% (active) in experiment [3] (setting [8]); 97.5% (active) in experiment [3] (at 50.0 µM); 1% in experiment [4] (setting [7]); 86% (active) in experiment [4] (setting [8]); 93% (active) in experiment [4] (at 50.0 µM). For the same compound, the growth inhibition was -5% in experiment [5] (setting [7]); 86% (active) in experiment [5] (setting [8]); 97.7% (active) in experiment [5] (at 50.0 µM); -2% in experiment [6] (setting [7]); 98% (active) in experiment [6] (setting [8]); 97.5% (active) in experiment [6] (at 50.0 µM).
As for `COC(=O)/C(=C/c1ccc(/C=C(/C(=O)O)c2ccc(OC)cc2)o1)c1ccccc1`, the growth inhibition in experiment [1] (setting [7]) was 3%; in experiment [1] (setting [8]) it was 99% (active); in experiment [1] (at 50.0 µM), 8.35%; in experiment [2] (setting [7]), 2%; in experiment [2] (setting [8]), 99% (active); in experiment [2] (at 50.0 µM) it was 10.8%. Moreover, the growth inhibition in experiment [3] (setting [7]) was 0%; in experiment [3] (setting [8]), 99% (active); in experiment [3] (at 50.0 µM), -3.5%; in experiment [4] (setting [7]), 15%; in experiment [4] (setting [8]) it was 99% (active); in experiment [4] (at 50.0 µM) it was 11.6%. Besides, the growth inhibition in experiment [5] (setting [7]) is 0%; in experiment [5] (setting [8]), 99% (active); in experiment [5] (at 50.0 µM) it was 1.7%; in experiment [6] (setting [7]), 3%; in experiment [6] (setting [8]), 99% (active); in experiment [6] (at 50.0 µM) it was 30.8%.
Consider `C=C(CN(C)C)C(=O)c1ccc(C)cc1C`, for which the growth inhibition is 34% in experiment [1] (setting [7]); 99% (active) in experiment [1] (setting [8]); 99.4% (active) in experiment [1] (at 50.0 µM); 18% in experiment [2] (setting [7]); 99% (active) in experiment [2] (setting [8]); 99.5% (active) in experiment [2] (at 50.0 µM). Moreover, the growth inhibition in experiment [3] (setting [7]) was 64%; in experiment [3] (setting [8]) it was 99% (active); in experiment [3] (at 50.0 µM) it was 99.4% (active); in experiment [4] (setting [7]), 24%; in experiment [4] (setting [8]), 99% (active); in experiment [4] (at 50.0 µM), 99.3% (active). For the same compound, the growth inhibition in experiment [5] (setting [7]) is 77% (active); in experiment [5] (setting [8]), 99% (active); in experiment [5] (at 50.0 µM) it was 56%; in experiment [6] (setting [7]), 74% (active); in experiment [6] (setting [8]) it was 99% (active); in experiment [6] (at 50.0 µM), 99.2% (active).
With `COC(=O)CSc1nc2ccccc2[nH]1`, the growth inhibition is -146% in experiment [1] (setting [7]); -48% in experiment [1] (setting [8]); 27% in experiment [1] (at 50.0 µM); -48% in experiment [2] (setting [7]); -47% in experiment [2] (setting [8]); -11.8% in experiment [2] (at 50.0 µM). Moreover, the growth inhibition in experiment [3] (setting [7]) was -64%; in experiment [3] (setting [8]) it was -39%; in experiment [3] (at 50.0 µM) it was -6.2%; in experiment [4] (setting [7]) it was -50%; in experiment [4] (setting [8]), -59%; in experiment [4] (at 50.0 µM) it was -27.1%. For the same compound, the growth inhibition in experiment [5] (setting [7]) was -63%; in experiment [5] (setting [8]) it was -46%; in experiment [5] (at 50.0 µM), -19.6%; in experiment [6] (setting [7]), -119%; in experiment [6] (setting [8]) it was -119%; in experiment [6] (at 50.0 µM), -29.6%.
In the case of `CCCCOC(c1ccccc1)N1CCCCC1` (stereo not given), the growth inhibition in experiment [1] (setting [7]) is 0%; in experiment [1] (setting [8]), 6%; in experiment [1] (at 50.0 µM), 28.8%; in experiment [2] (setting [7]), 0%; in experiment [2] (setting [8]), 11%; in experiment [2] (at 50.0 µM), -10.7%. Also, the growth inhibition is -3% in experiment [3] (setting [7]); 6% in experiment [3] (setting [8]); 35.8% in experiment [3] (at 50.0 µM); -3% in experiment [4] (setting [7]); -12% in experiment [4] (setting [8]); -13.6% in experiment [4] (at 50.0 µM). For the same compound, the growth inhibition was -4% in experiment [5] (setting [7]); -4% in experiment [5] (setting [8]); 4.15% in experiment [5] (at 50.0 µM); -4% in experiment [6] (setting [7]); -3% in experiment [6] (setting [8]); 7.35% in experiment [6] (at 50.0 µM).
As for `C(/Cc1ccc2c(c1)OCO2)=N\NC1=NCCCCN1`, the growth inhibition is -3% in experiment [1] (setting [7]); -18% in experiment [1] (setting [8]); 15.7% in experiment [1] (at 50.0 µM); -3% in experiment [2] (setting [7]); -5% in experiment [2] (setting [8]); -7.25% in experiment [2] (at 50.0 µM). Also, the growth inhibition was -2% in experiment [3] (setting [7]); -15% in experiment [3] (setting [8]); -16.2% in experiment [3] (at 50.0 µM); 0% in experiment [4] (setting [7]); -17% in experiment [4] (setting [8]); 28.8% in experiment [4] (at 50.0 µM). The growth inhibition is -1% in experiment [5] (setting [7]); -20% in experiment [5] (setting [8]); 3.2% in experiment [5] (at 50.0 µM); 0% in experiment [6] (setting [7]); -18% in experiment [6] (setting [8]); -6.5% in experiment [6] (at 50.0 µM).
On to `CC12CCC(O)CC1CCC1C2CCC2(C)C(NC(=O)N(CCCl)N=O)CCC12` (stereo not given), for which the growth inhibition in experiment [1] (setting [7]) was 6%; in experiment [1] (setting [8]) it was 74% (active); in experiment [1] (at 50.0 µM), 91.3% (active); in experiment [2] (setting [7]), 2%; in experiment [2] (setting [8]), 78% (active); in experiment [2] (at 50.0 µM) it was 80.5% (active). Further, the growth inhibition was -205% in experiment [3] (setting [7]); 84% (active) in experiment [3] (setting [8]); 92.9% (active) in experiment [3] (at 50.0 µM); -1% in experiment [4] (setting [7]); 35% in experiment [4] (setting [8]); 65.8% in experiment [4] (at 50.0 µM). In addition, the growth inhibition was -7% in experiment [5] (setting [7]); 63% in experiment [5] (setting [8]); 56.8% in experiment [5] (at 50.0 µM); 46% in experiment [6] (setting [7]); 94% (active) in experiment [6] (setting [8]); 94.5% (active) in experiment [6] (at 50.0 µM).
For `CCCCCCCCCCCCSC(=NCC)NCC`, the growth inhibition in experiment [1] (setting [7]) was 89% (active); in experiment [1] (setting [8]), 99% (active); in experiment [1] (at 50.0 µM), 99.6% (active); in experiment [2] (setting [7]), 79% (active); in experiment [2] (setting [8]), 100% (active); in experiment [2] (at 50.0 µM), 99.8% (active). Moreover, the growth inhibition is 98% (active) in experiment [3] (setting [7]); 100% (active) in experiment [3] (setting [8]); 48.8% in experiment [3] (at 50.0 µM); 59% in experiment [4] (setting [7]); 99% (active) in experiment [4] (setting [8]); 99.1% (active) in experiment [4] (at 50.0 µM). In addition, the growth inhibition in experiment [5] (setting [7]) was 96% (active); in experiment [5] (setting [8]), 100% (active); in experiment [5] (at 50.0 µM), 99.6% (active); in experiment [6] (setting [7]), 89% (active); in experiment [6] (setting [8]) it was 99% (active); in experiment [6] (at 50.0 µM) it was 99.5% (active).
With `CCOC(=O)N1C=C(C(=O)OC)C(c2ccccc2)C(C(=O)OC)=C1`, the growth inhibition was 4% in experiment [1] (setting [7]); 6% in experiment [1] (setting [8]); -15.2% in experiment [1] (at 50.0 µM); 0% in experiment [2] (setting [7]); 20% in experiment [2] (setting [8]); -9.35% in experiment [2] (at 50.0 µM). Besides, the growth inhibition is 5% in experiment [3] (setting [7]); 14% in experiment [3] (setting [8]); -6.3% in experiment [3] (at 50.0 µM); -5% in experiment [4] (setting [7]); 4% in experiment [4] (setting [8]); 32.6% in experiment [4] (at 50.0 µM). Further, the growth inhibition in experiment [5] (setting [7]) is 8%; in experiment [5] (setting [8]), 35%; in experiment [5] (at 50.0 µM), -4.25%; in experiment [6] (setting [7]), 2%; in experiment [6] (setting [8]), 20%; in experiment [6] (at 50.0 µM), 1.25%.
Consider `CC(C)(C)CC(=O)O`, for which the growth inhibition in experiment [1] (setting [7]) was 8%; in experiment [1] (setting [8]) it was 9%; in experiment [1] (at 50.0 µM) it was 5.05%; in experiment [2] (setting [7]), 5%; in experiment [2] (setting [8]), 3%; in experiment [2] (at 50.0 µM) it was 18.1%. The growth inhibition in experiment [3] (setting [7]) was -5%; in experiment [3] (setting [8]), 2%; in experiment [3] (at 50.0 µM), 29.1%; in experiment [4] (setting [7]), -2%; in experiment [4] (setting [8]), -4%; in experiment [4] (at 50.0 µM), 27.1%. Further, the growth inhibition is 2% in experiment [5] (setting [7]); 13% in experiment [5] (setting [8]); 26.9% in experiment [5] (at 50.0 µM); 7% in experiment [6] (setting [7]); 8% in experiment [6] (setting [8]); -2.2% in experiment [6] (at 50.0 µM).

The values are drawn from PubChem BioAssay (NCI).
